Laboratory results published in PubChem BioAssay (NCATS).
Inconclusive results are not listed. Values without a mark were called inactive. The source made the active and inactive calls. Calls come from the whole dose curve.

biological target: Nucleoprotein (Lymphocytic choriomeningitis virus (strain Armstrong)) (UniProt P09992); assay: qHTS for Inhibitors of the Functional Ribonucleoprotein Complex (vRNP) of Lymphocytic Choriomeningitis Arenaviruses (LCMV): LCMV Primary Screen - GLuc reporter signal (AID 1347086); conditions: LCMV minigenome vRNP cell assay, Gaussia luciferase reporter; series mostly up to 57.5 µM; activity change, negative = inhibition: at the top concentration; note: nearly all actives have a fitted effect of over 70% in size
% is set by controls: 0 for no effect and ±100 for the full control effect; potency is the fitted concentration of half-maximal effect.

Nucleoprotein (Lymphocytic choriomeningitis virus (strain Armstrong)), sequence (P09992 whole entry, looked up): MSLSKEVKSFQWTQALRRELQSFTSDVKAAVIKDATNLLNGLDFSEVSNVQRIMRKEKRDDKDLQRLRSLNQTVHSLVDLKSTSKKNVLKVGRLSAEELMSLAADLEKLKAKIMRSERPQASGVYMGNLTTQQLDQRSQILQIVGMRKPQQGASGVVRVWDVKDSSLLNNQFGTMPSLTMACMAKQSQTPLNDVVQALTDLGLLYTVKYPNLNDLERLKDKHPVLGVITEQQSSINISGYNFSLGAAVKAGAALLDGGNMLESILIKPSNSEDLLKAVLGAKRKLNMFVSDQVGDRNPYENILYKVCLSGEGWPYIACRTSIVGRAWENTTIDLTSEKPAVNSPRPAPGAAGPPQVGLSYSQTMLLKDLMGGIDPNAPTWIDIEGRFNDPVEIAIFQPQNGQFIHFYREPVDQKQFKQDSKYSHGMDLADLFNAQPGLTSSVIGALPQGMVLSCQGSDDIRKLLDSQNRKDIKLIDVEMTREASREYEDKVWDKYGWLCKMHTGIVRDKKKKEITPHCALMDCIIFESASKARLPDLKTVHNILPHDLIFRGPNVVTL

| Structure (SMILES) | activity change, negative = inhibition [%] | Potency |
| --- | --- | --- |
| O=C1c2ccccc2C(=O)C1c1ccccc1 | 17.5 |  |
| Cn1c(=O)c2c(ncn2C)n(C)c1=O |  | inactive |
| CCCCNc1ccc(C(=O)OCCN(C)C)cc1 |  | inactive |
| CCOC(=O)[C@H](CCc1ccccc1)N[C@H]1CCc2ccccc2N(CC(=O)O)C1=O |  | inactive |
| O=C(Nc1ccc(S(=O)(=O)N2CCOCC2)cc1)c1cc(Cl)ccc1NS(=O)(=O)c1ccc(Cl)s1 | -2.59 |  |
| Cc1ncc([N+](=O)[O-])n1C | 35 |  |
| C[C@@H](O)[C@H]1C(=O)N2C(C(=O)O)=C([C@H]3CCCO3)S[C@H]12 | -8.96 |  |
| OC(C#CCN1CCCC1)(c1ccccc1)c1ccccc1 | 1.25 |  |
| CCCCOc1ccc(CC(=O)NO)cc1 | -1.87 |  |
| CCCOc1ccccc1-c1nc2n[nH]nc2c(=O)[nH]1 |  | inactive |
| CC[C@]12CCCN3CCc4c(n(c5ccccc45)C(=O)C1)[C@@H]32 |  | 7.08 µM (active) |
| NC(=O)c1ncn([C@@H]2O[C@H](CO)[C@@H](O)[C@H]2O)c1N | 1.83 |  |
| C#C[C@]1(O)CC[C@H]2[C@@H]3CCc4cc(O)ccc4[C@H]3CC[C@@]21C | -5.23 |  |
| CC(=O)Nc1ccc(S(=O)(=O)Nc2ccc([N+](=O)[O-])cc2)cc1 | 2.61 |  |
| Cc1c(-c2ccccc2)oc2c(C(=O)OCCN3CCCCC3)cccc2c1=O | 12.6 |  |
| CCCCOc1ccc(OCCCN2CCOCC2)cc1 | -56 |  |
| O=c1[nH]c2cc(C(F)(F)F)c(N3CCOCC3)cc2n(CP(=O)(O)O)c1=O | 0.478 |  |
| CCCOc1ccc(C(=O)OCCN(CC)CC)cc1N |  | inactive |
| CCC(CN)=C(c1ccccc1)c1ccccc1 | -18.4 |  |
